Laboratory results: PubChem BioAssay (EPA / NIEHS)
Values joined by “and” are separate entries in the source; they are usually repeats but may differ in a detail not shown here. Identical values can stand only once. Inconclusive results are not listed. More than one record can exist for a structure, and the calls need not agree. Active and inactive are the calls of the source. How the source made its calls, unless noted: active means hit-call score of the fitted dose curve at least 0.9, where 1 is the maximum; inactive means score below 0.9.

Tests used:
[1] = ATG_PBREM_CIS: Attagene CIS-FACTORIAL HepG2 Assay for human Phenobarbital-responsive Enhancer Module (PBREM) (AID 2282955); conditions: HepG2 PBREM cis-reporter, Attagene multiplexed transcription; actives raise or lower the signal
Summary of the method: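 Endogenous transcription factor activity was read from reporter transcripts in transiently transfected human HepG2 liver cells after 24 h dosing. RT-PCR products were fluorescently labelled, HpaI-cut and sized by capillary electrophoresis; activity fitted bidirectionally against DMSO baseline.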

[2] = target: Paired box protein Pax-6 (Homo sapiens) (UniProt P26367); experiment: ATG_Pax6_CIS: Attagene CIS-FACTORIAL HepG2 Assay for human Paired Box 6 (PAX6) (AID 2282956); conditions: HepG2 CIS-FACTORIAL PAX6 reporter transcription, RNA readout; actives raise or lower the signal
Summary of the method: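 Read-out is reporter transcript level, measured by RT-PCR with fluorescent primer extension and capillary electrophoresis after 24 h dosing of transfected HepG2 cells. Activity in either direction fitted relative to DMSO control.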

[3] = ATG_PXRE_CIS: Attagene CIS-FACTORIAL HepG2 Assay for human Pregnane X Receptor Element (PXRE) (AID 2282957); conditions: HepG2 Attagene CIS-FACTORIAL PXRE reporter, mRNA; actives raise or lower the signal
Summary of the method: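 After a 24 h chemical incubation, total RNA from transfected HepG2 cells was reverse-transcribed and reporter cDNA amplified, FAM-labeled, HpaI-digested and sized by capillary electrophoresis. DMSO served as baseline for bidirectional curve fitting.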

[4] = ATG_PPRE_CIS: Attagene CIS-FACTORIAL HepG2 Assay for human Peroxisome Proliferator-activated Response Element (PPRE) (AID 2282958); conditions: HepG2 PPRE cis-element reporter, Attagene transcription factor profiling; actives raise or lower the signal
Summary of the method: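 Endogenous PPRE-driven transcription is measured in HepG2 cells carrying transfected multi-reporter constructs. Reporter transcripts are quantified by RT-PCR, HpaI digestion and capillary electrophoresis 24 h after dosing. DMSO baseline, bidirectional fit.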

[5] = ATG_RORE_CIS: Attagene CIS-FACTORIAL HepG2 Assay for human RAR-related Orphan Receptor Element (RORE) (AID 2282959); conditions: HepG2 Attagene cis-factorial RORE reporter, mRNA; actives raise or lower the signal
Summary of the method: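 RORE reporter transcripts reflecting endogenous factor activity were read after 24 h compound exposure of transfected HepG2 cells, using reverse transcription, PCR, fluorescent labelling and capillary electrophoresis sizing. Gain or loss fitted against DMSO.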

[6] = ATG_Sox_CIS: Attagene CIS-FACTORIAL HepG2 Assay for human SRY-box transcription factor (SOX) (AID 2282960); conditions: HepG2 Attagene cis-factorial SOX reporter, mRNA; actives raise or lower the signal
Summary of the method: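 Reporter transcripts, measured by RT-PCR and capillary electrophoresis of labelled fragments, report endogenous SOX transcription factor activity. Transiently transfected human HepG2 cells receive chemical for 24 h; changes in either direction are fitted relative to DMSO.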

[7] = target: Transcription factor Sp1 (Homo sapiens) (UniProt P08047); experiment: ATG_Sp1_CIS: Attagene CIS-FACTORIAL HepG2 Assay for human Specificity Protein 1 (Sp1) (AID 2282961); conditions: HepG2 Sp1 cis-reporter transcription, actives raise or lower the signal
Summary of the method: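 Read-out is reporter transcript level, measured by RT-PCR and fluorescent capillary electrophoresis after 24 h chemical treatment. System: transiently transfected HepG2 cells reporting endogenous transcription factor activity; gain or loss fitted against DMSO baseline.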

[8] = ATG_SREBP_CIS: Attagene CIS-FACTORIAL HepG2 Assay for human Sterol Regulatory Element Binding (SREBP) (AID 2282962); conditions: HepG2 Attagene cis-factorial SREBP reporter, mRNA; actives raise or lower the signal
Summary of the method: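 Endogenous SREBP activity read as cis-element-driven reporter transcript in transiently transfected HepG2, 24 h post-dosing; quantified via RT-PCR plus capillary electrophoresis of fluorescent fragments. Gain or loss of signal fitted relative to DMSO baseline.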

[9] = target: Signal transducer and activator of transcription 3 (Homo sapiens) (UniProt P40763); experiment: ATG_STAT3_CIS: Attagene CIS-FACTORIAL HepG2 Assay for human Signal Transducer and Activator of Transcription 3 (STAT3) (AID 2282963); conditions: HepG2, Attagene cis-factorial STAT3 reporter transcription; actives raise or lower the signal
Summary of the method: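 Cis-factorial format: endogenous transcription factors in HepG2 drive transfected reporter units. After 24 h treatment, reporter RNA was reverse-transcribed, amplified, FAM-labelled and HpaI-digested before CE analysis; activity scored in both directions against DMSO.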

[10] = ATG_TA_CIS: Attagene CIS-FACTORIAL HepG2 Assay for human TA Basal Promoter (AID 2282964); conditions: HepG2 Attagene CIS-factorial TA basal promoter reporter; actives raise or lower the signal
Summary of the method: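 HepG2 cells transiently transfected with multiplexed cis-promoter reporter units, dosed 24 h. Reporter mRNA measured by RT-PCR, 6-FAM labelling, HpaI digestion and capillary electrophoresis; bidirectional fit versus DMSO baseline, serving as background control.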

[11] = ATG_TCF_b_cat_CIS: Attagene CIS-FACTORIAL HepG2 Assay for human T-Cell-Factor with beta-catenin (TCF/b-cat) (AID 2282965); conditions: HepG2 TCF/beta-catenin cis-reporter transcription, actives raise or lower the signal
Summary of the method: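 Endogenous TCF/LEF activity read as reporter transcript level via RT-PCR and capillary electrophoresis fluorescence in transfected HepG2, 24 h exposure; gain or loss of signal fitted against DMSO controls.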

[12] = ATG_TAL_CIS: Attagene CIS-FACTORIAL HepG2 Assay for human TAL Basal Promoter (AID 2282966); conditions: HepG2 Attagene cis-factorial TAL promoter reporter; actives raise or lower the signal;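 further: background control endpoint measuring basal TAL promoter reporter mRNA not a specific factor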
Summary of the method: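 Basal-promoter background-control endpoint from a multiplexed HepG2 reporter panel. Cells were exposed 24 h, then reporter mRNA was read by RT-PCR/CE fluorescence and fitted in both directions relative to DMSO.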

[13] = ATG_TGFb_CIS: Attagene CIS-FACTORIAL HepG2 Assay for human Transforming Growth Factor (TGF) (AID 2282967); conditions: HepG2 Attagene CIS TGFb reporter, mRNA transcription; actives raise or lower the signal
Summary of the method: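 HepG2 cells transiently transfected with cis-promoter-driven multiplexed reporter units; 24 h compound exposure. Reporter mRNA measured by RT-PCR, 6-FAM labeling, HpaI digestion and capillary electrophoresis; bidirectional fit versus DMSO baseline.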

[14] = ATG_VDRE_CIS: Attagene CIS-FACTORIAL HepG2 Assay for human Vitamin D Receptor Element (VDRE) (AID 2282968); conditions: HepG2 VDRE cis-reporter transcription, actives raise or lower the signal
Summary of the method: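 Measures endogenous factor activity through cis-element-driven reporter transcripts in transiently transfected HepG2. Cells are treated 24 h; reporter mRNA is quantified by RT-PCR and capillary electrophoresis; fitting is bidirectional.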

[15] = target: Nuclear receptor subfamily 1 group I member 3 (Homo sapiens) (UniProt Q14994); experiment: ATG_CAR_TRANS: Attagene TRANS-FACTORIAL HepG2 Assay for human Constitutive Androstane Receptor (CAR) (AID 2282969; active means hit-call score of the fitted dose curve at least 0.9, where 1 is the maximum;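 further: activators raise reporter mRNA above DMSO so AC50 marks induction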); conditions: HepG2 Attagene TRANS-FACTORIAL CAR reporter
Summary of the method: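 Signal is reporter mRNA induction relative to DMSO, measured 24 h after dosing by RT-PCR with fluorescent primer extension and capillary electrophoresis. Human HepG2 liver cells carried transiently transfected chimeric NR-Gal4/GAL4-UAS reporter constructs.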

[16] = target: Steroid hormone receptor ERR1 (Homo sapiens) (UniProt P11474); experiment: ATG_ERRa_TRANS: Attagene TRANS-FACTORIAL HepG2 Assay for human Estrogen-Related Receptor alpha (ERRa) (AID 2282971; active means hit-call score of the fitted dose curve at least 0.9, where 1 is the maximum); conditions: HepG2 Attagene TRANS reporter, ERRa transactivation
Summary of the method: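 HepG2 cells transiently transfected with GAL4-UAS reporter units and chimeric NR-Gal4 constructs; after 24 hour compound incubation, reporter mRNA quantified by RT-PCR, fluorescent labelling and capillary electrophoresis, gain of signal versus DMSO.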

[17] = target: X-box-binding protein 1 (Homo sapiens) (UniProt P17861); experiment: ATG_Xbp1_CIS: Attagene CIS-FACTORIAL HepG2 Assay for human X-box Binding Protein 1 (XBP1) (AID 2282972); conditions: HepG2 XBP1 cis-element reporter, Attagene multiplex; actives raise or lower the signal
Summary of the method: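 Reporter transcripts were quantified by RT-PCR with fluorescent primer extension and capillary electrophoresis after 24 h chemical exposure. Cells: transiently transfected HepG2 carrying cis-regulated reporter constructs; data fitted bidirectionally relative to DMSO.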

[18] = ATG_M_19_TRANS: Attagene TRANS-FACTORIAL HepG2 Assay for M19 Transcription Factor (Internal Marker) (AID 2282974; active means hit-call score of the fitted dose curve at least 0.9, where 1 is the maximum); conditions: HepG2 Attagene TRANS-FACTORIAL M19 internal marker reporter
Summary of the method: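 Background-control readout: after 24 h chemical exposure of transfected HepG2 carrying GAL4-driven reporter units, RNA was reverse-transcribed, amplified, fluorescently labeled and sized by capillary electrophoresis; gain-of-signal fit against DMSO.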

[19] = target: Estrogen receptor (Homo sapiens) (UniProt P03372); experiment: ATG_ERa_TRANS: Attagene TRANS-FACTORIAL HepG2 Assay for human Estrogen Receptor alpha (ERa) (AID 2282970; active means hit-call score of the fitted dose curve at least 0.9, where 1 is the maximum); conditions: HepG2 Attagene TRANS ERa GAL4 reporter, mRNA
Summary of the method: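 Gal4-fusion ERa transactivation, measured as reporter transcript level in transiently transfected HepG2 cells. Exposure 24 h; RT-PCR plus capillary electrophoresis with fluorescence detection.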

[20] = target: Androgen receptor (Homo sapiens) (UniProt P10275); experiment: ATG_AR_TRANS: Attagene TRANS-FACTORIAL HepG2 Assay for human Androgen Receptor (AR) (AID 2282973; active means hit-call score of the fitted dose curve at least 0.9, where 1 is the maximum); conditions: HepG2 Attagene TRANS-FACTORIAL AR reporter transcription
Summary of the method: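 HepG2 cells transiently transfected with AR-Gal4 chimera and GAL4-UAS reporter units; chemical exposure 24 h. Reporter mRNA quantified by RT-PCR with fluorescent labelling and capillary electrophoresis; gain-of-signal fitted against DMSO.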

Measured: AC50

Signal transducer and activator of transcription 3 (Homo sapiens), sequence (P40763 whole entry, looked up): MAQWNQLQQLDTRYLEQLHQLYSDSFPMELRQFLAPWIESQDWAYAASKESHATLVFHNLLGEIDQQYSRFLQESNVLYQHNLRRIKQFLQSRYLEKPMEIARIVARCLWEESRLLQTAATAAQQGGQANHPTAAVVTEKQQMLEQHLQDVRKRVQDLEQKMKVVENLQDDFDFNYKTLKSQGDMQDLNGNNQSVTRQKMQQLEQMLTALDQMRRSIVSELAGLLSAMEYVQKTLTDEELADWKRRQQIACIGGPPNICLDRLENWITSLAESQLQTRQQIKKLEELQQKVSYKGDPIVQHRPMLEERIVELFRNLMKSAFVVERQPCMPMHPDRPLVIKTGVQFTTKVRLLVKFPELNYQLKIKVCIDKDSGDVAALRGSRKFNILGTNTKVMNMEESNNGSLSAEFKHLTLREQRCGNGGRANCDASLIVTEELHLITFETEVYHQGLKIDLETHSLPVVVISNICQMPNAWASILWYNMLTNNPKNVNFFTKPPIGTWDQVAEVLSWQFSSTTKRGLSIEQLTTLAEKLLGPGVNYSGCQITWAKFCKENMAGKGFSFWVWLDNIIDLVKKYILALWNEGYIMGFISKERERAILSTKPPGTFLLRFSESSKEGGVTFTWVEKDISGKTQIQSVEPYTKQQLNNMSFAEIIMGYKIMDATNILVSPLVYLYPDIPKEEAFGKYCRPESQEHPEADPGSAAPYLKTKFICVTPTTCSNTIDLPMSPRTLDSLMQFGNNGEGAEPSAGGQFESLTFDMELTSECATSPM
Transcription factor Sp1 (Homo sapiens), sequence (P08047 whole entry, looked up): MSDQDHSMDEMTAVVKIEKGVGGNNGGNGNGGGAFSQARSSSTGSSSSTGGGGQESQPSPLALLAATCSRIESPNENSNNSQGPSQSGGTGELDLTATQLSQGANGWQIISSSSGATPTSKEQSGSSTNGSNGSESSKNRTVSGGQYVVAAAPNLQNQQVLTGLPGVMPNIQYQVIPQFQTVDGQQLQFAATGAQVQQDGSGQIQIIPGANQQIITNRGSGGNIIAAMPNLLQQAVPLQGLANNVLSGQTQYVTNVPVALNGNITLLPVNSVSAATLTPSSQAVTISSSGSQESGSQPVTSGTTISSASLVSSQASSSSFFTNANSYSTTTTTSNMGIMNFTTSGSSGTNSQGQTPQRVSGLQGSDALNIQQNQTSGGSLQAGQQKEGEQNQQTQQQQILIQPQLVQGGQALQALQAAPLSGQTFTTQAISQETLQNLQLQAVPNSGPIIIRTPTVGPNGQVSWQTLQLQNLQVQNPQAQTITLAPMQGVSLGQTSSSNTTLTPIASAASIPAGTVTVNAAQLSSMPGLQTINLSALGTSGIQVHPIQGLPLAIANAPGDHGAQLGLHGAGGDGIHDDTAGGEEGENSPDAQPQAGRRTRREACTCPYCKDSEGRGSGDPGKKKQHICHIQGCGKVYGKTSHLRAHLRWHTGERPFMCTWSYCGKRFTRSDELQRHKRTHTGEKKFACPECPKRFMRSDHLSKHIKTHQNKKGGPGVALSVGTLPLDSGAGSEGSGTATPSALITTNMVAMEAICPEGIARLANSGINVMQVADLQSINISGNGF
Paired box protein Pax-6 (Homo sapiens), sequence (P26367 whole entry, looked up): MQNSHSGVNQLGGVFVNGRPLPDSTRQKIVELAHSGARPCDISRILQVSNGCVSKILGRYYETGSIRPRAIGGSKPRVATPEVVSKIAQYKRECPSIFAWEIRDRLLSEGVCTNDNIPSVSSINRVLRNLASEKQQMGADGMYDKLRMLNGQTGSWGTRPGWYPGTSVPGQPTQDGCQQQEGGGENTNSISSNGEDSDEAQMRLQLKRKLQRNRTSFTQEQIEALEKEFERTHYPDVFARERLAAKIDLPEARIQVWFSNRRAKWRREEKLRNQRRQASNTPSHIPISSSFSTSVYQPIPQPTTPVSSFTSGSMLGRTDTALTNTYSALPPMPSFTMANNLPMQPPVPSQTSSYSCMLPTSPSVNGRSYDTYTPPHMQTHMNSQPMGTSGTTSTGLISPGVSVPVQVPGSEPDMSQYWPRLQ
Nuclear receptor subfamily 1 group I member 3 (Homo sapiens), sequence (Q14994 whole entry, looked up, the tested form may be a part): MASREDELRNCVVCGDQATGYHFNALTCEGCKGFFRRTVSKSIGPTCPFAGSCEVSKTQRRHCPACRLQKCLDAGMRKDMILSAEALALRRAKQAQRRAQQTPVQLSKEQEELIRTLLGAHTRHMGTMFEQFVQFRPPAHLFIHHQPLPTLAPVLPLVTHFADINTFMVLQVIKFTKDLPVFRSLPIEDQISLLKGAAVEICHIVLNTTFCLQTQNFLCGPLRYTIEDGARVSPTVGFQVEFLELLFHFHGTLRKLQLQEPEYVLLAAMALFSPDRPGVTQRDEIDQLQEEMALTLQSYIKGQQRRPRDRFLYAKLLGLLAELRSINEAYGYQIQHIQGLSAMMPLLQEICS
X-box-binding protein 1 (Homo sapiens), sequence (P17861 whole entry, looked up): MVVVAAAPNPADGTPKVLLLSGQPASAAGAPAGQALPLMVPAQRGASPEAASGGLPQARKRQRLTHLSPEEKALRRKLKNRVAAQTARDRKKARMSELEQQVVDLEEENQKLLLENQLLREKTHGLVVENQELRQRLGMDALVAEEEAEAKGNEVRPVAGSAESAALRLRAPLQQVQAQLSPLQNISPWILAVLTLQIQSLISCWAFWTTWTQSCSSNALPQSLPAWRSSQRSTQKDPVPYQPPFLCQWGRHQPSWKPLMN
Estrogen receptor (Homo sapiens), sequence (P03372 whole entry, looked up, the tested form may be a part): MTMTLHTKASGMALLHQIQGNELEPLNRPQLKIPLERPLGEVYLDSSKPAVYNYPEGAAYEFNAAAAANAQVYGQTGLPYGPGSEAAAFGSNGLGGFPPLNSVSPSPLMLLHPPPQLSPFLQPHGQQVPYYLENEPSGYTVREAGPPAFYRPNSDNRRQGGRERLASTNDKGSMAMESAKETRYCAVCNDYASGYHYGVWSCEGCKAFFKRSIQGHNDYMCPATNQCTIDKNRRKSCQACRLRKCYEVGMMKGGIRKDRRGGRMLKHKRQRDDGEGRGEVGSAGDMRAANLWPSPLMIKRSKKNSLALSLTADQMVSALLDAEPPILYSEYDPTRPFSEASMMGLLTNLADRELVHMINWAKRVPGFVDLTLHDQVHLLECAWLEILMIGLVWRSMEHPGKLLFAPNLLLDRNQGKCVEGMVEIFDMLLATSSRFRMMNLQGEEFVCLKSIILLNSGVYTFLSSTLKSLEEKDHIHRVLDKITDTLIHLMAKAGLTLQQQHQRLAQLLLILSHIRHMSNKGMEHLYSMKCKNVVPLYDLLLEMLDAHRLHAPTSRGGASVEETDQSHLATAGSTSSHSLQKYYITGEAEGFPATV
Steroid hormone receptor ERR1 (Homo sapiens), sequence (P11474 whole entry, looked up, the tested form may be a part): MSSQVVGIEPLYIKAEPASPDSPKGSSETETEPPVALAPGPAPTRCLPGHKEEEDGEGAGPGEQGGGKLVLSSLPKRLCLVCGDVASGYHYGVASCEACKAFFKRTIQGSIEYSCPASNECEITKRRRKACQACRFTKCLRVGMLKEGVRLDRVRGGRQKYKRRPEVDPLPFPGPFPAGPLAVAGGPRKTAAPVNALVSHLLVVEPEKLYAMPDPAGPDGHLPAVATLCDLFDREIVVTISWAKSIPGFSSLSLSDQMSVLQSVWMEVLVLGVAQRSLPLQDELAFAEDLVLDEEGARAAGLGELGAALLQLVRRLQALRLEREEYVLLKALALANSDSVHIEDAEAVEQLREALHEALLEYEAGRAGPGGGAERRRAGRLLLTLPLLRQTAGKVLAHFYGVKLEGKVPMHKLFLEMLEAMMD
Androgen receptor (Homo sapiens), sequence (P10275 whole entry, looked up, the tested form may be a part): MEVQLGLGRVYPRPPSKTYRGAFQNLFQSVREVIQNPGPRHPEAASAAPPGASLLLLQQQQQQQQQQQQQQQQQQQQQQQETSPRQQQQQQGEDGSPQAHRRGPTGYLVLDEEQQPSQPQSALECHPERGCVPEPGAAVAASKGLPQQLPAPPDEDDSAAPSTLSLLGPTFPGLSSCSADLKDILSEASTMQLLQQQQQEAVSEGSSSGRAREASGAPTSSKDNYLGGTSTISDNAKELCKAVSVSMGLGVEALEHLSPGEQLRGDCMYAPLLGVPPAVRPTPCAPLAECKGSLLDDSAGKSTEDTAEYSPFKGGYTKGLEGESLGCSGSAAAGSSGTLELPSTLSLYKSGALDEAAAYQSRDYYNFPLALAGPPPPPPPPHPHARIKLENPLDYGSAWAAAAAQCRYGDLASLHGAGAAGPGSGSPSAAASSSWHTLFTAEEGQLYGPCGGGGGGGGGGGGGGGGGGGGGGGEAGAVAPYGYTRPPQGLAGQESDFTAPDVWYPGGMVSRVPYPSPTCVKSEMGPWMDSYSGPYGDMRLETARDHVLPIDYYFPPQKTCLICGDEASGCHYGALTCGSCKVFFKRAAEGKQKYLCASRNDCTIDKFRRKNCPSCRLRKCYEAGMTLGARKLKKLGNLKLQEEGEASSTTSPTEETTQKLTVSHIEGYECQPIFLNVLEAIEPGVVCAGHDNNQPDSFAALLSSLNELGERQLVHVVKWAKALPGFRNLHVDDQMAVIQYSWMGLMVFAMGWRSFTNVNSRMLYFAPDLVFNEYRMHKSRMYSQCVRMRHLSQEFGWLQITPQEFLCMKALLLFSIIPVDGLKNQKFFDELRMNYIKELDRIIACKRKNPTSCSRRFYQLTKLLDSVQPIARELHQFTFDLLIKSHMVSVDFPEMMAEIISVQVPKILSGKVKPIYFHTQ

COC(=O)C(C)Oc1ccc(Oc2ccc(Cl)cc2Cl)cc1 (centres undefined)
active: [3] 23 µM and 16.9 µM and 22 µM | [4] 18.7 µM and 11 µM and 23 µM
not listed: [19] | [20]
inactive: all other assays above

N#Cc1nn(-c2c(Cl)cc(C(F)(F)F)cc2Cl)c(N)c1S(=O)C(F)(F)F (centres undefined)
active: [1] 19.4 µM | [2] 48.4 µM | [3] 2.37 µM and 44.9 µM | [4] 22.8 µM | [14] 15.4 µM | [19] 11.8 µM | [17] 15.3 µM
inactive: [1] | [2] | [4] | [5] | [7] | [8] | [9] | [10] | [11] | [12] | [13] | [14] | [15] | [19] | [16] | [17] | [20] | [18]

CCOc1cc(Oc2ccc(C(F)(F)F)cc2Cl)ccc1[N+](=O)[O-]
active: [3] 8.64 µM | [4] 13.7 µM | [5] 29.8 µM | [17] 13.1 µM
not listed: [14] | [16] | [18] | [20]
inactive: all other assays above

COP(N)(=O)SC (centres undefined)
not listed: [16] | [20]
inactive: all other assays above

O=C(O)COc1nc(Cl)c(Cl)cc1Cl
active: [3] 59.9 µM | [4] 50 µM
not listed: [15] | [16] | [18] | [20]
inactive: all other assays above

C=CCC1=C(C)C(OC(=O)C2C(C=C(C)C)C2(C)C)CC1=O (centres undefined)
inactive: [1] | [2] | [5] | [7] | [8] | [9] | [10] | [11] | [12] | [13] | [14] | [15] | [19] | [16] | [17] | [18]
active: [2] 64.5 µM [middle of 4 runs] | [3] 566 nM [middle of 6 runs] | [5] 27.2 µM [middle of 4 runs] | [7] 54.2 µM [middle of 5 runs] | [10] 30.9 µM and 52.5 µM and 74.7 µM | [11] 48.8 µM [middle of 5 runs] | [12] 105 µM | [13] 178 µM | [19] 26.8 µM | [17] 53.5 µM [middle of 5 runs]
